Experimental data reported in PubChem BioAssay (EPA / NIEHS).
Records with an inconclusive call do not appear. Active and inactive are the calls of the source. The calls were made as follows: active = hit-call score of the fitted dose curve at least 0.9, where 1 is the maximum; inconclusive = response in the unintended direction; inactive = score below 0.9.

Assay: IUF_NPC1_cytotoxicity_72hr: Cytotoxicity Assessment at 72 hours in the Leibniz Research Institute for Environmental Medicine (IUF) Neural Progenitor Cell Proliferation Assay (NPC1) (AID 2284332);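 also: rising LDH signal means more cytotoxicity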
Procedure: IUF_NPC1 is a cell-based, multiplexed assay that uses hNPC, a human primary neural progenitor cells, with measurements taken at 72 hours after chemical dosing in a 96-well plate. Human neural progenitor cells (hNPC) are generated from human fetal brain cortex at gestational week (GW) 16-19. Grown in suspension culture and under proliferative conditions (proliferation media and growth factors), these cells represent neural progenitor cell proliferation. In the NPC1 assay, hNPC's are exposed to the test compound for 72h. Cell proliferation is assessed as an increase in sphere area using automated phase contrast imaging and as incorporation of Bromodeoxyuridine (BrdU) during DNA synthesis using a luminescence-based cell proliferation ELISA. In parallel, the cell viability is assessed using an alamar blue viability assay and the cytotoxicity using a lactate dehydrogenase dependent membrane integrity assay.IUF_NPC1_cytotoxicity_72hr is one of 4 assay components measured from the IUF_NPC1 assay. It is designed to measure cytotoxicity at 72 hrs due to loss of membrane integrity. LDH measurements are performed from medium supernatants of each well and are based on the reduction of resazurin to resorufin measured as fluorescence signal (relative fluorescence unit) in a multiplate reader. Data from the IUF_NPC1_cytotoxicity_72hr component was analyzed at the endpoint IUF_NPC1_cytotoxicity_72hr in the positive analysis fitting direction relative to the dynamic range and baseline of activity. Using a type of viability reporter, gain-of-signal activity can be used to understand cytotoxicity effects.
After the cell expansion period, the cells are cultured for up to four weeks in which they are passaged every week. Between one to three days after passaging, depending on the size chosen for passaging, spheres at a size of 0.3 mm are used in the assay. For the assessment of neural progenitor cell proliferation, the spheres are plated in poly-Hema coated 96-well U-bottom plates filled with proliferation medium containing growth factors (EGF and FGF). One 0.25 - 0.35 mm big sphere is plated in the middle of each well. Within 3 days NPCs proliferate and grow in size. Cultivation during the test method is performed at 37C and 5% CO2 at a pH of 7.2-7.6. As a positive control, spheres are cultivated in the absence of growth factors (EGF and FGF), which dramatically reduces proliferation. Exposure starts on the plating day (day 0) and is continued over three days, without chemical renewal, until the experiment is terminated. The assay is terminated by the assessment of cell viability, cytotoxicity, and proliferation by BrdU. All endpoints are generated from the same experimental run and from each well/sphere in the 96-well plate.

Row | SMILES | outcome
1 | COC(=O)N(C(=O)N1CO[C@@]2(C(=O)OC)Cc3cc(Cl)ccc3C2=N1)c1ccc(OC(F)(F)F)cc1 | inactive
2 | CN/C(=N\[N+](=O)[O-])NCc1cnc(Cl)s1 | inactive
3 | N#CN=C1SCCN1Cc1ccc(Cl)nc1 | inactive
4 | COP(=S)(OC)SCn1nnc2ccccc2c1=O | inactive
5 | CC1(C)C(C=C(Cl)Cl)C1C(=O)OC(C#N)c1cccc(Oc2ccccc2)c1 (centres undefined) | inactive
6 | O=C(Nc1ccccc1-c1ccc(Cl)cc1)c1cccnc1Cl | inactive
7 | CCSC(=O)N1CCCCCC1 | inactive
8 | CC(C)(C)C(=O)C(Oc1ccc(Cl)cc1)n1cncn1 (centres undefined) | inactive
9 | CNC(=O)Oc1cccc2ccccc12 | inactive
10 | CS(=O)(=O)c1cc(C(F)(F)F)ccc1C(=O)c1cnoc1C1CC1 | inactive
11 | CCOP(=O)(OCC)Oc1nc(Cl)c(Cl)cc1Cl | inactive
12 | Cc1c(COC(=O)[C@@H]2[C@H](/C=C(\Cl)C(F)(F)F)C2(C)C)cccc1-c1ccccc1 | inactive
13 | C=C(C)CN(CC)c1c([N+](=O)[O-])cc(C(F)(F)F)cc1[N+](=O)[O-] | inactive
14 | CCNC(=O)NC(=O)C(C#N)=NOC | inactive
